Laboratory results from PMC5540273 (PLoS ONE, 2017).

These molecules were tested on DYRK1B. Conditions: concentration: 1 μM, replicates: in singlicate; n = 1.
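Note: KINOMEscan kinase panel screen.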

Q: How did the “%Inh” value turn out when `Cc1ccc(C(=O)Nc2ccc(Nc3ccnc4cc(-c5nccs5)ccc34)cc2O)cc1.Cl` [GW494702] was run?
A: The value was 0%.

Q: How did the “%Inh” value turn out when `CC(C)c1nc(-c2cccc(NS(=O)(=O)c3c(F)cccc3F)c2F)c(-c2ccnc(Nc3ccc(N4CCOCC4)nc3)n2)s1` [GSK2008607] was run?
A: The value was 0%.

Q: With `Cl.c1ccc(-c2ccc3c(Nc4ccc5[nH]ccc5c4)ccnc3c2)nc1` [GW440138] as the molecule, how does the “%Inh” value read?
A: Its value is 0%.

Q: For `Nc1ncc(-c2cccnc2)c2scc(-c3ccc4c(c3)CCN4C(=O)Cc3ccccc3)c12` [GSK683281], which “%Inh” value is on record?
A: The value was 27%.

Q: How did the “%Inh” value turn out when `COc1cc(Nc2nccc(-c3c(-c4cccc(NC(=O)c5c(F)cccc5F)c4)nn4ccccc34)n2)cc(OC)c1OC` [GSK323521] was run?
A: Its value is 0%.

Q: `CCc1ccc(-c2ccc3c(c2)-c2c(cnn2C)S(=O)(=O)N3C)cc1` was tested. Which “%Inh” value did it give?
A: The value was 3%.

Q: For `COC(=O)Nc1nc2cc(Oc3ccc(NC(=O)Nc4cc(C(F)(F)F)ccc4F)cn3)ccc2[nH]1.Cl.Cl` [GW681170], which “%Inh” value is on record?
A: The value was 12%.

Q: For `Cc1occc1-c1ncc(OC[C@@H](N)Cc2c[nH]c3ccccc23)cc1-c1ccc2[nH]nc(C)c2c1.O=C(O)C(F)(F)F` [GSK682037], which “%Inh” value is on record?
A: Its value is 0%.

Q: For `O=C(Nc1cccc(Oc2ccc3nc(NC(=O)C4CC4)cn3n2)c1)c1ccccc1C(F)(F)F`, which “%Inh” value is on record?
A: The value was 12%.

Q: With `CSc1cccc2c(-c3ccncn3)c(-c3ccc(F)cc3)nn12` [GW514786] as the molecule, how does the “%Inh” value read?
A: Its value is 0%.

Q: With `COc1cc(Nc2ncc3c(C)nc(-c4cc5ccccc5[nH]4)n3n2)cc(OC)c1OC` [GW869516] as the molecule, how does the “%Inh” value read?
A: Its value is 81%.

Q: `O=C(Nc1cccc(-c2nn3ccccc3c2-c2ccnc(Nc3cccc(C(F)(F)F)c3)n2)c1)c1c(F)cccc1F` [GSK292658] was tested. Which “%Inh” value did it give?
A: The value was 1%.

Q: How did the “%Inh” value turn out when `CNC(=O)c1ccccc1Nc1nc(Nc2ccc(N3CCOCC3)cc2)ncc1Cl.Cl` [GSK1576028] was run?
A: The value was 100%.

Q: How did the “%Inh” value turn out when `Cl.c1ccc(-c2ccc3c(Nc4ccc5[nH]ncc5c4)ccnc3c2)nc1` [GW440137] was run?
A: Its value is 31%.

Q: For `Cl.Cl.NCC(NC(=O)c1cc(-c2ccccc2)c(-c2ccnc3[nH]ccc23)s1)c1ccccc1` (stereo not shown) [GSK1321561], which “%Inh” value is on record?
A: Its value is 100%.

Q: `COc1cc2c(cc1OCCN1CCNCC1)ncc1c3ccc(C#N)cc3[nH]c21` was tested. Which “%Inh” value did it give?
A: Its value is 63%.

Q: How did the “%Inh” value turn out when `CCn1c(-c2nonc2N)nc2c(C#CC(C)(C)O)ncc(OCCCCN)c21.O=C(O)C(F)(F)F.O=C(O)C(F)(F)F` [GSK507274] was run?
A: Its value is 0%.

Q: With `COc1cc(Nc2nccc(-c3c(-c4cccc(NC(=O)c5c(F)cccc5F)c4)nn4ncccc34)n2)cc(OC)c1OC` [GSK327238] as the molecule, how does the “%Inh” value read?
A: The value was 33%.

Q: `COc1cc(Nc2nccc(N3CCC(NC(=O)Nc4cccc(C(C)=O)c4)C3)n2)cc(OC)c1OC` (stereo not shown) [GSK1379753] was tested. Which “%Inh” value did it give?
A: Its value is 67%.

Q: Which “%Inh” value does the source give for `CN(C)S(=O)(=O)c1cc(-c2ccc3nccc(-c4cccc(S(N)(=O)=O)c4)c3c2)cnc1N` [GSK1669921] here?
A: Its value is 0%.

Q: For `COCCOCCOc1cc2ncc3c4ccc(C#N)cc4[nH]c3c2cc1OC`, which “%Inh” value is on record?
A: The value was 72%.

Q: For `Nc1n[nH]c2cnc(-c3ccccc3)cc12` [SB-642124], which “%Inh” value is on record?
A: Its value is 75%.

Q: `CN1CCN(CCCNc2nccc(-c3c(-c4ccc(F)cc4)nn4cc(C(F)(F)F)ccc34)n2)CC1` [GW621581] was tested. Which “%Inh” value did it give?
A: The value was 0%.

Q: For `Nc1ncnc2c1nc(-c1ccccc1)n2-c1ccccc1` [SKF-97293], which “%Inh” value is on record?
A: The value was 6%.

Q: With `Cl.NC(=O)c1cccc(Nc2nccc(Nc3ccc(Oc4c(Cl)cccc4Cl)c(Cl)c3)n2)c1` [GW659009] as the molecule, how does the “%Inh” value read?
A: Its value is 0%.

Q: `Cc1ccc(F)c(C(=O)Nc2cccc(-c3nn4ccccc4c3-c3ccnc(Nc4cccc(F)c4)n3)c2)c1F` [GSK361061] was tested. Which “%Inh” value did it give?
A: Its value is 0%.

Q: With `COc1cccc(-c2ccc3c(NC(=O)C4CC4)n[nH]c3n2)c1` [SB-710903] as the molecule, how does the “%Inh” value read?
A: Its value is 0%.

Q: How did the “%Inh” value turn out when `CC(=O)N1CCN(c2ccc(Nc3nccc(-c4sc(C(C)C)nc4-c4cccc(NS(=O)(=O)c5cccc(Cl)c5)c4)n3)cn2)CC1` [GSK1660437] was run?
A: The value was 0%.

Q: With `C[C@@H]1CC[C@@H](C(=O)Nc2ccccc2)CN1c1cc(-c2ccc3c(N)n[nH]c3c2)nc(N)n1` [GSK2286062] as the molecule, how does the “%Inh” value read?
A: The value was 0%.

Q: How did the “%Inh” value turn out when `Clc1ccc(-c2nn3ncccc3c2-c2ccnc(Nc3ccc4c(c3)OCCO4)n2)cc1` [GW829116] was run?
A: The value was 0%.

Q: With `Cc1ccc(C(=O)N2CC[C@@H](O)C2)cc1-n1c(C)cc(OCc2ccc(F)cc2F)c(Br)c1=O` as the molecule, how does the “%Inh” value read?
A: The value was 0%.
